Source: PubChem BioAssay (EPA / NIEHS)
Several values for one entry are separate records, joined by “and”; a condition that tells them apart may be missing. Identical values can stand only once. Inconclusive results are not listed. More than one record can exist for a structure, and the calls need not agree. Activity calls are given as the source filed them. How the source made its calls, unless noted: active means hit-call score of the fitted dose curve at least 0.9, where 1 is the maximum; inactive means score below 0.9.

Assays:
[1] = target: Bile acid receptor (Homo sapiens) (UniProt Q96RI1); test: ATG_FXR_TRANS: Attagene TRANS-FACTORIAL HepG2 Assay for Farnesoid X Receptor (FXR) (AID 2282979; active means hit-call score of the fitted dose curve at least 0.9, where 1 is the maximum;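 further: hits raise reporter mRNA above DMSO so AC50 marks FXR activation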); details: HepG2 Attagene TRANS FXR-GAL4 reporter transcription
Procedure, shortened: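 Transient transfection of HepG2 with multiplexed GAL4-UAS reporter units; exogenous FXR-GAL4 chimera. Dose 24 h → TriZol RNA → oligo(dT) RT → PCR, 6-FAM primer extension, HpaI cut → CE. Gain vs DMSO.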

[2] = target: Estrogen receptor beta (Homo sapiens) (UniProt Q92731); test: OT_ER_ERbERb_1440: Odyssey Thera (OT) 24-hour HEK293T Protein-Complementation Assay for Estrogen Receptor-beta/-beta Homodimer (AID 2283380; active means hit-call score of the fitted dose curve at least 0.9, where 1 is the maximum;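 further: fluorescence gain from ER beta LBD homodimer complementation read by laser scanning cytometry; scored as signal increase over DMSO baseline for both agonists and antagonists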)
Procedure, shortened: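 Fluorescence increase, nuclear for agonists or whole-cell for antagonists, relative to DMSO vehicle, quantified by laser scanning cytometer after fixation and Draq5 staining. Readout from 24 h treatment of HEK293T cells carrying complementation-paired ER beta LBD (aa 310-547).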

[3] = target: Retinoic acid receptor RXR-alpha (Homo sapiens) (UniProt P19793); test: OT_NURR1_NURR1RXRa_0480: Odyssey Thera (OT) 8-hour HEK293T Protein Complementation Assay for Nurr1/retinoid X receptor (RXR) (AID 2283385; active means hit-call score of the fitted dose curve at least 0.9, where 1 is the maximum)
Procedure, shortened: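 8 h compound exposure, HEK293T; Nurr1/RXRα fragment complementation; fluorescence intensity; positive fitting direction vs DMSO baseline.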

[4] = target: Retinoic acid receptor RXR-alpha (Homo sapiens) (UniProt P19793); test: OT_NURR1_NURR1RXRa_1440: Odyssey Thera (OT) 24-hour HEK293T Protein Complementation Assay for Nurr1/retinoid X receptor (RXR) (AID 2283386; active means hit-call score of the fitted dose curve at least 0.9, where 1 is the maximum)
Procedure, shortened: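 Interaction of Nurr1 with RXRα brings fused reporter fragments together in human HEK293T cells, restoring a functional reporter. Fluorescence intensity is measured 24 h after chemical treatment, and values are analysed in the positive direction against DMSO.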

[5] = target: Peroxisome proliferator-activated receptor gamma (Homo sapiens) (UniProt P37231); test: OT_PPARg_PPARgSRC1_1440: Odyssey Thera (OT) 24-hour Protein-Complementation Assay for Peroxisome Proliferator-activated Receptor Gamma/ SRC-1 Co-activator (AID 2283388; active means hit-call score of the fitted dose curve at least 0.9, where 1 is the maximum;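 further: nuclear to cytoplasmic ratio of reconstituted Venus YFP fluorescence in fixed imaged cells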)
Procedure, shortened: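 Protein-fragment complementation between PPARg and coactivator SRC-1 was measured by fluorescence imaging in transiently transfected HEK293T cells after 24 h treatment. Signal was quantified as N/C ratio in the 488 nm channel, with DMSO as negative control.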

[6] = ACEA_AR_agonist_AUC_viability: ACEA Biosciences xCELLigence Real-Time Cell Analysis on Androgen Receptor Agonism for Viability (AID 2283775; active means hit-call score of the fitted dose curve at least 0.9, where 1 is the maximum;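 on AC50: viability read 80 hours after compound addition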)
Procedure, shortened: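 Real-time impedance tracking of 22Rv1 growth, readings every 5 min for 5 h then hourly; area-under-curve viability endpoint at 80 hours, relative to DMSO. Compounds at eight concentrations, 1:4 steps, top 100 uM, n = 2.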

[7] = ACEA_AR_antagonist_AUC_viability: ACEA Biosciences xCELLigence Real-Time Cell Analysis on Androgen Receptor Antagonism for Viability (AID 2283776; active means hit-call score of the fitted dose curve at least 0.9, where 1 is the maximum;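 further: 22Rv1 human prostate cancer cells growing on impedance electrode plates; hits lower the growth signal relative to DMSO meaning cytotoxicity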)
Procedure, shortened: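 Impedance read-out (RT-CES): area under growth curve at 80 h post-dose, loss of signal scored vs DMSO baseline. 22Rv1 cells; 8-pt 1:4 series, top 100 uM final, ≤0.5% DMSO; biological duplicate.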

[8] = CCTE_Harrill_HTTr_Viability_MCF7: CCTE's 6-hour Cell Viability Assessment for the High-Throughput Transcriptomics (HTTr) Platform, in MCF-7 cells cultured in DMEM + 10% fetal bovine serum, Harrill Lab (AID 2284010)
Procedure, shortened: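 Cells were dosed with chemicals in an eight-point dilution series, imaged 6 hours later for propidium iodide uptake, and the endpoint was analyzed by bidirectional fitting against DMSO as negative control.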

[9] = CCTE_Harrill_HTTr_CellCount_MCF7: CCTE's Cell Proliferation Assessment for the High-Throughput Transcriptomics (HTTr) Platform, Harrill Lab (AID 2284012; active means hit-call score of the fitted dose curve at least 0.9, where 1 is the maximum;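 further: count of Hoechst-stained nuclei per well by high-content imaging in MCF-7 cells; cells exposed to compound for six hours; intended direction is loss of nuclei count meaning fewer cells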)
Procedure, shortened: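 Chemicals in eight-point dilution series are added to MCF-7 cells for six hours, nuclei are stained with Hoechst and imaged, and per-well nuclei counts are fitted in both directions relative to DMSO controls.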

[10] = ATG_ERE_CIS: Attagene CIS-FACTORIAL HepG2 Assay for Estrogen Response Element (ERE) (AID 2282940); details: HepG2 ERE cis-reporter, Attagene RNA transcript; actives raise or lower the signal
Procedure, shortened: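 Fluorescence of capillary-separated, FAM-labelled reporter cDNA fragments indicates reporter mRNA levels in HepG2 cells exposed to chemicals for 24 h. Transient transfection with cis-regulated units; data fitted in both directions against DMSO.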

[11] = BSK_3C_uPAR: BioMAP Diversity Plus: 3C Assay for Urokinase-type plasminogen activator receptor (uPAR) Biomarker Activity (AID 2282998); details: BioMAP 3C HUVEC, uPAR biomarker ELISA; actives raise or lower the signal
Procedure, shortened: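 A multiplexed primary-cell system built on human umbilical vein endothelium was used, with chemical present for 24 h before reading. Cell-surface uPAR was detected by ELISA; signal change in either direction counted against DMSO.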

[12] = BSK_4H_Eotaxin3: BioMAP Diversity Plus: 4H Assay for Eotaxin 3 Biomarker Activity (AID 2283000); details: primary human endothelial cells (HUVEC); actives raise or lower the signal
Procedure, shortened: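 Chemicals were added to human umbilical vein endothelium cultures, and Eotaxin-3 was quantified by ELISA at 24 h. Values were derived by bidirectional fitting with DMSO serving as negative control and activity baseline.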

[13] = target: human RAR-related Orphan Receptor gamma (RORg), RORC (gene 6097) (UniProt P51449); test: ATG_RORg_TRANS: Attagene TRANS-FACTORIAL HepG2 Assay for human RAR-related Orphan Receptor gamma (RORg) (AID 2283011; active means hit-call score of the fitted dose curve at least 0.9, where 1 is the maximum)
Procedure, shortened: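 First, HepG2 liver cells were transfected with GAL4-UAS-driven reporter constructs and the RORg-Gal4 fusion. Next, they were treated with chemical for 24 h. Finally, reporter mRNA was quantified by RT-PCR and capillary electrophoresis, with upward activity fitted against DMSO.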

[14] = read-out: Monocyte Chemoattractant Protein-1 (MCP1), CCL2 (gene 6347); test: BSK_4H_MCP1: BioMAP Diversity Plus: 4H Assay for Monocyte Chemoattractant Protein-1 (MCP1) Biomarker Activity (AID 2283018); details: primary human endothelial cells (HUVEC); actives raise or lower the signal
Procedure, shortened: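 ELISA read-out of MCP-1 from human vascular endothelial primary cells taken at 24 hours after compound exposure. Activity was fitted in both directions relative to DMSO, which served as negative control.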

[15] = read-out: Monokine induced gamma interferon (MIG), CXCL9 (gene 4283); test: BSK_3C_MIG: BioMAP Diversity Plus: 3C Assay for Monokine induced gamma interferon (MIG) Biomarker Activity (AID 2283021); details: primary human endothelial cells (HUVEC); actives raise or lower the signal;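 on AC50: MIG protein level measured by immunoassay in the treated endothelial cultures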
Procedure, shortened: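 Read-out is ELISA detection of MIG on human umbilical vein endothelial cells, taken 24 h after dosing. Gain or loss of signal was scored relative to DMSO controls using bidirectional curve fitting.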

[16] = read-out: Urokinase-type plasminogen activator receptor (uPAR), PLAUR (gene 5329); test: BSK_4H_uPAR: BioMAP Diversity Plus: 4H Assay for Urokinase-type plasminogen activator receptor (uPAR) Biomarker Activity (AID 2283030); details: primary human endothelial cells (HUVEC); actives raise or lower the signal
Procedure, shortened: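 Cell-surface uPAR ELISA signal, measured 24 h after dosing human umbilical vein endothelial cells, was analyzed with bidirectional fitting relative to DMSO. Parallel SRB staining of total protein tracked overt cytotoxicity.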

[17] = read-out: Plasminogen activator inhibitor-1 (PAI1), SERPINE1 (gene 5054); test: BSK_BE3C_PAI1: BioMAP Diversity Plus: BE3C Assay for Plasminogen activator inhibitor-1 (PAI1) Biomarker Activity (AID 2283037); details: primary human bronchial epithelial cells; actives raise or lower the signal
Procedure, shortened: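 Primary human lung bronchial epithelial cells; chemical dosing; 24 h; PAI-1 measured by ELISA; bidirectional fit referenced to DMSO as negative control.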

[18] = read-out: urokinase plasminogen activator (uPA), PLAU (gene 5328); test: BSK_BE3C_uPA: BioMAP Diversity Plus: BE3C Assay for urokinase plasminogen activator (uPA) Biomarker Activity (AID 2283038); details: primary human bronchial epithelial cells; actives raise or lower the signal
Procedure, shortened: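 Bronchial epithelial cells (human, primary); chemical 24 h; uPA by ELISA; bidirectional fit vs DMSO. SRB (0.1%, after 10% TCA fixation, 560 nm) in parallel cultures for cytotoxicity.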

[19] = read-out: Thrombomodulin, THBD (gene 7056); test: BSK_CASM3C_Thrombomodulin: BioMAP Diversity Plus: CASM3C Assay for Thrombomodulin Biomarker Activity (AID 2283051); details: primary human coronary artery smooth muscle cells; actives raise or lower the signal;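 further: thrombomodulin protein level measured by ELISA 24 h after dosing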
[20] = read-out: Interleukin-8 (IL8), CXCL8 (gene 3576); test: BSK_LPS_IL8: BioMAP Diversity Plus: LPS Assay for Interleukin-8 (IL8) Biomarker Activity (AID 2283078); details: primary human HUVEC with PBMC; actives raise or lower the signal
Procedure, shortened: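 Readout is IL-8 by ELISA, taken 24 h after compounds were added to LPS-stimulated endothelial/PBMC co-cultures. Both increases and decreases relative to DMSO control were scored through bidirectional fitting.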

Measured: AC50

Sequence of Estrogen receptor beta (Homo sapiens) (Q92731 whole entry, looked up, the tested form may be a part): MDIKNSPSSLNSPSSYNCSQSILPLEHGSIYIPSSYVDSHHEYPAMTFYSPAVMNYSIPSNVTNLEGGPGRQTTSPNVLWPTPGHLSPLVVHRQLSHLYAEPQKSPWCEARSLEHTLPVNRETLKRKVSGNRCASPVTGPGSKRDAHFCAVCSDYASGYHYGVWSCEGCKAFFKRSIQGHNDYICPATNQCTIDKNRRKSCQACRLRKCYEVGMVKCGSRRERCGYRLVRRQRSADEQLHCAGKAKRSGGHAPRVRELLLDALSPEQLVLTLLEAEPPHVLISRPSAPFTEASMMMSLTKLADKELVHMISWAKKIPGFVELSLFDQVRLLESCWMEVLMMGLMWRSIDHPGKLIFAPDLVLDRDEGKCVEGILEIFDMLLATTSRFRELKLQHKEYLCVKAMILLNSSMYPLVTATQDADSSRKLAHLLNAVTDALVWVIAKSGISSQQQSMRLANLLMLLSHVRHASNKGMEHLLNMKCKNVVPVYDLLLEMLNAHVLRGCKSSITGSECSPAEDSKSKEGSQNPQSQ
Sequence of human RAR-related Orphan Receptor gamma (RORg), RORC (gene 6097) (P51449 whole entry, looked up, the tested form may be a part): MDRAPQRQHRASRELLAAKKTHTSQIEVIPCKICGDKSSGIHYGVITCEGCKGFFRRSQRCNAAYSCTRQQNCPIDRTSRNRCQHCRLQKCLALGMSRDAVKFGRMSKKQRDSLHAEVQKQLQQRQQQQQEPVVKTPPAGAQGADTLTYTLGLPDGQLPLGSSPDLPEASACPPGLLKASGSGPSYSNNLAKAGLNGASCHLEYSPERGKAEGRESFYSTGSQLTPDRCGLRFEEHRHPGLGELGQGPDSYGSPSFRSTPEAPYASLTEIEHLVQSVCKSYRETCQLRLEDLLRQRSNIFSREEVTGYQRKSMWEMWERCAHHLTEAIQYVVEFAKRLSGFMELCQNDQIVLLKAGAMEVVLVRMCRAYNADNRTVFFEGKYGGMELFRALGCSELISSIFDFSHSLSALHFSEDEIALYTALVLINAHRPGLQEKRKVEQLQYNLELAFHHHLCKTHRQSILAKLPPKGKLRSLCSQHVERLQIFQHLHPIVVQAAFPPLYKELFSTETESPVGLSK
Sequence of Bile acid receptor (Homo sapiens) (Q96RI1 whole entry, looked up, the tested form may be a part): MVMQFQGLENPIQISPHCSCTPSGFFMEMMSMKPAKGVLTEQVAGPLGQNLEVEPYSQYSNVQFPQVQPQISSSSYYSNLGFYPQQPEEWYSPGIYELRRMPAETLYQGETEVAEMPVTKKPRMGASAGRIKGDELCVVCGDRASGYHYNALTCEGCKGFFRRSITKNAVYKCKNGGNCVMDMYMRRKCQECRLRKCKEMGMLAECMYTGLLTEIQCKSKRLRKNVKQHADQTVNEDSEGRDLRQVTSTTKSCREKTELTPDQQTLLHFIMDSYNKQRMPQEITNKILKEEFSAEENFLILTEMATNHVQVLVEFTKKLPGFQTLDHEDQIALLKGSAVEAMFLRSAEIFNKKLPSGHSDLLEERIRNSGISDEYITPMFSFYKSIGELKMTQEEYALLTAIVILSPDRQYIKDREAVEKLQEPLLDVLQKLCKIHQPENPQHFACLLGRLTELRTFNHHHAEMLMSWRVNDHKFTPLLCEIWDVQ
Sequence of Peroxisome proliferator-activated receptor gamma (Homo sapiens) (P37231 whole entry, looked up, the tested form may be a part): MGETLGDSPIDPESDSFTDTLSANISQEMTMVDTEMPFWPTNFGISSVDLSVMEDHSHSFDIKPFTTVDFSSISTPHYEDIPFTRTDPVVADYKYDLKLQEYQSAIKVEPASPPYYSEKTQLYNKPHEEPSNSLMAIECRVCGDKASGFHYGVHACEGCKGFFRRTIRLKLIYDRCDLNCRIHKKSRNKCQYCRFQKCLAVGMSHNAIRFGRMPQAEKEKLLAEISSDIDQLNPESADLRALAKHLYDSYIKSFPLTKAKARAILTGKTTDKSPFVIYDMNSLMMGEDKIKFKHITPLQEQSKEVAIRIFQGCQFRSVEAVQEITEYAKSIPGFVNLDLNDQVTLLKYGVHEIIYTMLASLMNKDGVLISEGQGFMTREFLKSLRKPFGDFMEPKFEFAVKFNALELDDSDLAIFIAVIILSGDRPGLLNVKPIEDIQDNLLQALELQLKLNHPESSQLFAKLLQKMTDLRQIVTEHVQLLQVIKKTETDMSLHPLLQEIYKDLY
Sequence of Retinoic acid receptor RXR-alpha (Homo sapiens) (P19793 whole entry, looked up, the tested form may be a part): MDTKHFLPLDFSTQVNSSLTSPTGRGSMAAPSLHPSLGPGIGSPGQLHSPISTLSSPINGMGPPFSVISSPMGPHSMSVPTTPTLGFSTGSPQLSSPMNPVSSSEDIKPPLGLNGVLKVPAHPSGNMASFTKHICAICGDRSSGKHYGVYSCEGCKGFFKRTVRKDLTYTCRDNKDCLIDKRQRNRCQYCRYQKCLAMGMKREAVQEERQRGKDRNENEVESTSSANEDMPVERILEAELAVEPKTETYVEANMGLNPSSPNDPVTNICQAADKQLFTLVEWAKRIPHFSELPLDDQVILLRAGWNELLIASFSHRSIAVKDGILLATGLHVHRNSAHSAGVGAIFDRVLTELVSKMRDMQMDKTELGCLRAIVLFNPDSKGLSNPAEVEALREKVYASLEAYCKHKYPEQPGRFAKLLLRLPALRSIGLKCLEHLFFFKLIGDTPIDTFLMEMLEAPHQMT

O=C1Nc2ccc(Cl)cc2C(c2ccccc2)=NC1O (configuration not stated)
inactive: [1] | [2] | [3] | [4] | [5] | [6] | [7] | [8] | [9]

O=C(O)COc1ccccc1
inactive: [10]

O=C=Nc1ccccc1
inactive: [2] | [4] | [5] | [6] | [7] | [9]

CCCOC(=O)c1ccccc1C(=O)OCCC
active: [10] 49.8 µM
not listed: [2] | [3] | [4] | [5] | [6] | [7] | [8] | [9]
inactive: all other assays above

CC(C)COP(=O)(OCC(C)C)OCC(C)C
inactive: [1] | [11] | [12] | [14] | [15] | [16] | [17] | [18] | [19] | [20]

C=CC(=O)OCC(CC)CCCC (configuration not stated)
active: [6] 4.45 µM
not listed: [1] | [10]
inactive: all other assays above

C[C@]12CCC(=O)C(O)=C1CC[C@@H]1[C@@H]2CC[C@]2(C)C(=O)CC[C@@H]12
active: [10] 16.8 µM
inactive: [8] | [9]

CC(C)(c1cc(Cl)c(O)c(Cl)c1)c1cc(Cl)c(O)c(Cl)c1
inactive: [17] | [18] | [19] | [2] | [5] | [6] | [7]
active: [11] 9.36 µM | [12] 32.1 µM | [14] 20 µM | [15] 28.9 µM | [16] 30.2 µM | [20] 32.5 µM | [3] 74.7 µM | [4] 78.1 µM

COc1ccc(CO)cc1
active: [17] 308 nM
inactive: [1] | [11] | [12] | [13] | [14] | [15] | [16] | [17] | [18] | [19] | [20] | [8] | [9]

[Cl-].[Cl-].[Cl-].[Yb+3]
inactive: [13]

COc1cc(OC)nc(Oc2cccc(Oc3nc(OC)cc(OC)n3)c2C(=O)O)n1
inactive: [1] | [2] | [3] | [4] | [5] | [6] | [7] | [8]

Oc1ccc(C2(c3ccc(O)cc3)c3ccccc3-c3ccccc32)cc1
inactive: [10] | [1] | [18]
active: [11] 11.5 µM and 9 µM | [12] 9.96 µM and 9.53 µM | [14] 13.2 µM and 11.4 µM | [15] 16 µM and 14.8 µM | [16] 16.5 µM and 14.4 µM | [17] 5.27 µM and 5.31 µM | [18] 0.15 µM | [19] 1.93 µM and 20 µM | [20] 28.9 µM and 28.2 µM

O=P(O)(Oc1ccccc1)Oc1ccccc1
inactive: [10] | [1] | [2] | [4] | [5]

CC1(C)CC(=O)CC(C)(C)N1[O]
inactive: [1]

O=CNC(N1CCN(C(NC=O)C(Cl)(Cl)Cl)CC1)C(Cl)(Cl)Cl (configuration not stated)
inactive: [10] | [2] | [3] | [5] | [6] | [7] | [8] | [9]

CC(=O)/C=C/c1ccccc1
active: [20] 20 µM
inactive: [11] | [12] | [14] | [15] | [16] | [17] | [18] | [19]

CC(C)CCCCCCCOP(=O)(Oc1ccccc1)Oc1ccccc1
inactive: [1] | [15] | [18] | [19] | [20]
active: [10] 27.5 µM | [11] 12.1 µM | [12] 20 µM | [14] 4.92 µM | [16] 29.1 µM | [17] 3970 nM

Cc1ccccc1CCl
inactive: [13]

CCCCCCCCCCCC#N
active: [11] 37.8 µM | [12] 27.5 µM | [14] 20.6 µM | [16] 20.6 µM | [20] 29 µM
inactive: [1] | [15] | [17] | [18] | [19]

CC1OC(C)OC(C)O1 (configuration not stated)
inactive: [1]

O=P1(NCCCl)OCCCN1CCCl (configuration not stated)
inactive: [11] | [12] | [14] | [15] | [16] | [17] | [18] | [19] | [20]

Cc1cc(C)c(C2=C(OC(=O)CC(C)(C)C)C3(CCCC3)OC2=O)c(C)c1
inactive: [10] | [1] | [2] | [3] | [4] | [5] | [6] | [7]

CCOP(=O)(OCC)OCC
inactive: [13] | [2] | [3] | [5] | [6]
